Assay [1] in a line: S16 Schwann cell PMP22 intronic element beta-lactamase assay (AID 624044; calls by dose curve; further: nearly all actives have a fitted effect of over 15% in size). In short, it runs like this:
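Rat S16 Schwann cells with beta-Lac driven by a PMP22 intronic element, compound-treated 24 h at 37 °C. LiveBLAzer FRET B/G read: 460 nm normalized to potassium clavulanate vs DMSO; 535 nm FRET as viability; concentration-effect curves classified.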

The next assay concerns ATS95. The experiment in a line: qHTS profiling for inhibitors of Plasmodium falciparum proliferation (AID 504749). Further: nearly all actives have a fitted effect of over 60% in size. Further: potency means the concentration at half of the fitted maximal effect. The following applies: P. falciparum in erythrocytes, SYBR Green DNA, 72 h; series mostly up to 12.8 µM. In short, it runs like this:
(§1)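 P. falciparum-infected erythrocytes (0.3% parasitemia, 2.5% hematocrit final) were exposed to compounds for 72 h at 37 C in 5% CO2, then lysed with SYBR Green buffer overnight at room temperature; parasite DNA fluorescence was normalized to artemisinin and DMSO controls.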
(Quantitative high-throughput screening tests each substance at several concentrations.)

The test system of the next assay is CP194. The assay is described as above. The settings on record: P. falciparum in erythrocytes, SYBR Green DNA, 72 h; series mostly up to 12.8 µM. In short, it runs like this: as §1
A further assay has as its system CP211. The assay is described as above. The following applies: P. falciparum in erythrocytes, SYBR Green DNA, 72 h; series mostly up to 12.8 µM. In short, it runs like this:
as §1

Another assay has as its system CP237. The assay is described as above. The settings on record: P. falciparum in erythrocytes, SYBR Green DNA, 72 h; series mostly up to 12.8 µM. In short, it runs like this:
as §1

Another assay concerns CP247. The description is as above. The settings on record: P. falciparum in erythrocytes, SYBR Green DNA, 72 h; series mostly up to 12.8 µM. In short, it runs like this: as §1
A further assay deals with CP252. The assay is described as above. The settings on record: P. falciparum in erythrocytes, SYBR Green DNA, 72 h; series mostly up to 12.8 µM. In short, it runs like this:
as §1

In a further assay the test system is CP256. The description is as above. The following applies: P. falciparum in erythrocytes, SYBR Green DNA, 72 h; series mostly up to 12.8 µM. In short, it runs like this: as §1
The subject of another assay is CP266. The assay is described as above. The settings on record: P. falciparum in erythrocytes, SYBR Green DNA, 72 h; series mostly up to 12.8 µM. In short, it runs like this: as §1
In the next assay the test system is CP269. Described as above. The following applies: P. falciparum in erythrocytes, SYBR Green DNA, 72 h; series mostly up to 12.8 µM. In short, it runs like this: as §1
A further assay relates to CP286. Described as above. The following applies: P. falciparum in erythrocytes, SYBR Green DNA, 72 h; series mostly up to 12.8 µM. In short, it runs like this: as §1
Another assay deals with CP297. The assay is described as above. The following applies: P. falciparum in erythrocytes, SYBR Green DNA, 72 h; series mostly up to 12.8 µM. In short, it runs like this: as §1
For another assay, the system named is CP325. The description is as above. The following applies: P. falciparum in erythrocytes, SYBR Green DNA, 72 h; series mostly up to 12.8 µM. In short, it runs like this: as §1
A further assay relates to DIV14. Described as above. The following applies: P. falciparum in erythrocytes, SYBR Green DNA, 72 h; series mostly up to 12.8 µM. In short, it runs like this:
as §1

Another assay has as its system Dd2. Described as above. The settings on record: P. falciparum in erythrocytes, SYBR Green DNA, 72 h; series mostly up to 12.8 µM. In short, it runs like this: as §1
A further assay relates to HB3. Described as above. The following applies: P. falciparum in erythrocytes, SYBR Green DNA, 72 h; series mostly up to 12.8 µM. In short, it runs like this: as §1
The next assay deals with P93_24. Described as above. The settings on record: P. falciparum in erythrocytes, SYBR Green DNA, 72 h; series mostly up to 12.8 µM. In short, it runs like this:
as §1

Another assay concerns P94_40. The assay is described as above. The settings on record: P. falciparum in erythrocytes, SYBR Green DNA, 72 h; series mostly up to 12.8 µM. In short, it runs like this: as §1
The subject of the next assay is TAB113. The assay is described as above. The settings on record: P. falciparum in erythrocytes, SYBR Green DNA, 72 h; series mostly up to 12.8 µM. In short, it runs like this:
as §1

The values that follow come from PubChem BioAssay (NCATS).

SMILES strings stand for the structures. Results filed as inconclusive are left out. Activity calls are given as the source filed them. Unless noted, the call rests on the fitted dose curve; in most records, active means well fitted inhibition curve with a large enough effect; inconclusive means small, poorly fitted or top-dose-only effect; inactive means flat fitted curve, though single readings scatter.

Turning to `CC1(C)SC2C(N3C(=O)C(c4ccccc4)NC3(C)C)C(=O)N2C1C(=O)O` (stereo unspecified), the Potency result (in assay [1]; with ATS95; in the assay on CP194; in the assay on CP211; in the assay with CP237; in the assay with CP247) was “inactive” throughout. The Potency result in the assay with CP252, with CP256, in the assay with CP266, with CP269, in the assay on CP286 and in the assay with CP297 was “inactive” in each case. Further, the Potency result in the assay on CP325, in the assay with DIV14, in the assay on Dd2, in the assay on HB3, in the assay with P93_24 and in the assay on P94_40 was “inactive” throughout. In addition, the Potency entry with TAB113 is “inactive”.
Consider `COC1C=CO[C@@]2(C)Oc3c(C)c(O)c4c(O)c(c(C=NN5CCN(C)CC5)c(O)c4c3C2=O)NC(=O)/C(C)=C\C=CC(C)C(O)[C@@H](C)C(O)C(C)[C@H](OC(C)=O)C1C` (stereo partly specified), for which the Potency entry in assay [1] is “inactive”. Besides, the Potency in the assay on ATS95 is 2.51 µM (active); with CP194, 4.78 µM (active); in the assay with CP211, 4.26 µM (active); in the assay with CP237, 0.355 µM (active); in the assay on CP247 it was 3.98 µM (active); in the assay on CP252, 3.16 µM (active). The Potency with CP256 was 3.55 µM (active); with CP266, 6.75 µM (active); with CP269, 4.26 µM (active); in the assay on CP286, 2.51 µM (active); with CP297, 0.953 µM (active); in the assay with CP325, 4.78 µM (active). The Potency in the assay on DIV14 was 0.301 µM (active); in the assay on Dd2, 0.251 µM (active); in the assay on HB3 it was 0.447 µM (active); with P93_24, 0.251 µM (active); with P94_40 it was 0.282 µM (active); in the assay on TAB113, 0.316 µM (active).
With `OCC1OC([S-])[C@H](O)C(O)C1O.[Au+]` (stereo partly specified), the Potency entry (in [1]; in the assay on ATS95; with CP194; in the assay with CP211; in the assay on CP237; with CP247) was “inactive” throughout. Besides, the Potency result in the assay on CP252, with CP256, in the assay with CP266, in the assay on CP269, in the assay on CP286 and in the assay on CP297 was “inactive” in each case. Also, the Potency entry in the assay with CP325, in the assay with DIV14, with Dd2, with HB3, in the assay on P93_24 and with P94_40 was “inactive” in each case. Besides, the Potency entry in the assay on TAB113 was “inactive”.
Consider `CCC1OC(=O)C(C)[C@@H](O[C@H]2C[C@@](C)(OC)C(O)C(C)O2)C(C)[C@@H](O[C@@H]2OC(C)CC(N(C)C)C2O)[C@@](C)(O)CC(C)C(=O)[C@@H](C)C(O)[C@]1(C)O` (stereo partly specified), for which the Potency entry (in [1]; in the assay on ATS95; with CP194; with CP211; in the assay on CP237; in the assay with CP247) was “inactive” each time. Besides, the Potency entry in the assay with CP252, in the assay on CP256, with CP266, with CP269, in the assay on CP286 and in the assay with CP297 was “inactive” in each case. Moreover, the Potency entry in the assay on CP325, in the assay on DIV14, in the assay with Dd2, in the assay with HB3, in the assay with P93_24 and in the assay on P94_40 was “inactive” each time. The Potency entry with TAB113 is “inactive”.
Turning to `O=C1OC(CO)C(O)C(O)C1O` (stereo unspecified), the Potency result (in assay [1]; in the assay on ATS95; with CP194; in the assay on CP211; with CP237; in the assay on CP247) was “inactive” throughout. Besides, the Potency entry in the assay on CP252, with CP256, with CP266, in the assay on CP269, with CP286 and with CP297 was “inactive” in each case. Also, the Potency entry in the assay on CP325, in the assay with DIV14, in the assay with Dd2, with HB3, in the assay with P94_40 and with TAB113 was “inactive” each time.
Consider `CC(C)C1CCC(C(=O)NC(Cc2ccccc2)C(=O)O)CC1` (stereo unspecified), for which the Potency entry (in assay [1]; in the assay on ATS95; in the assay on CP194; with CP211; in the assay with CP237; in the assay with CP247) was “inactive” in each case. Besides, the Potency entry with CP252, with CP256, in the assay with CP269, in the assay with CP286, in the assay on CP297 and with CP325 was “inactive” each time. Also, the Potency result in the assay with DIV14, in the assay with Dd2, in the assay with HB3, with P93_24 and with TAB113 was “inactive” in each case.
On to `Nc1nc2ncc(CNc3ccc(C(=O)NC(CCC(=O)O)C(=O)O)cc3)nc2c(=O)[nH]1` (stereo unspecified), for which the Potency result (in assay [1]; in the assay on CP194; in the assay on CP211; with CP237; in the assay on CP247; with CP252) was “inactive” in each case. For the same molecule, the Potency result with CP256, in the assay with CP266, in the assay with CP269, in the assay with CP286, in the assay on CP297 and in the assay with CP325 was “inactive” each time. For the same molecule, the Potency entry with Dd2, with HB3, in the assay with P93_24, in the assay with P94_40 and in the assay with TAB113 was “inactive” in each case.
Consider `COc1cc(C2c3cc4c(cc3C(O[C@@H]3OC5COC(c6cccs6)OC5C(O)C3O)C3COC(=O)C23)OCO4)cc(OC)c1O` (stereo partly specified), for which the Potency with ATS95 was 2.51 µM (active); with CP194 it was 1.69 µM (active); in the assay with CP211, 3.38 µM (active); in the assay with CP237, 2.24 µM (active); in the assay on CP247 it was 2.24 µM (active); in the assay with CP252, 1.12 µM (active). In addition, the Potency is 3.16 µM (active) with CP256; 4.78 µM (active) in the assay with CP266; 1.69 µM (active) with CP269; 1.26 µM (active) with CP286; 4.78 µM (active) with CP297; 4.78 µM (active) with CP325. The Potency was 1.9 µM (active) in the assay on DIV14; 1.41 µM (active) in the assay on Dd2; 3.16 µM (active) with HB3; 1.58 µM (active) with P93_24; 1.26 µM (active) with P94_40; 2.24 µM (active) in the assay with TAB113.
On to `CC(=O)[C@]1(O)CCC2C3C=C(Cl)C4=CC(=O)C5CC5[C@@]4(C)C3CC[C@]21C` (stereo partly specified), for which the Potency entry (in assay [1]; with ATS95; in the assay with CP194; in the assay on CP211; in the assay on CP237; with CP252) was “inactive” throughout. The Potency result with CP256, in the assay with CP266, in the assay on CP269, in the assay on CP286, with CP297 and in the assay on CP325 was “inactive” in each case. The Potency entry in the assay with DIV14, in the assay with Dd2, with HB3, in the assay with P93_24, in the assay on P94_40 and in the assay on TAB113 was “inactive” throughout.
Consider `CC[C@@]12CCCN3CCc4c(n(c5ccccc45)[C@](O)(C(=O)OC)C1)C32` (stereo partly specified), for which the Potency entry with ATS95, in the assay on CP194, in the assay with CP211, in the assay with CP237, in the assay on CP247 and in the assay on CP252 was “inactive” throughout. The Potency result in the assay with CP256, in the assay on CP266, with CP269, in the assay with CP286, in the assay with CP297 and in the assay on CP325 was “inactive” in each case. Also, the Potency entry in the assay on DIV14, with HB3, with P93_24, in the assay on P94_40 and in the assay with TAB113 was “inactive” each time.
